In PubChem BioAssay AID485364 (National Center for Advancing Translational Sciences (NCATS), 2010):
Out of some 360,000 compounds screened, about 11,000 (3.1%) were called active. Where a call stands in place of a potency, no number is given. About 4% were inconclusive and are not listed. Calls follow the shape of the dose curve; as a rule, active = well fitted inhibition curve with a large enough effect; inconclusive = small, poorly fitted or top-dose-only effect; inactive = no such curve, though single readings can be large or run the other way. Only a selection was taken, and actives are over-represented in it overall.

biological target: Schistosoma mansoni thioredoxin glutathione reductase (TGR) (UniProt Q962Y6); assay: qHTS Assay for the Inhibitors of Schistosoma Mansoni Peroxiredoxins; conditions: purified TGR, DTNB reduction, TNB absorbance 405 nm; series mostly up to 114 µM; also: nearly all actives have a fitted effect of over 60% in size
In short: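 Kinetic colorimetric format: TGR-catalysed, NADPH-driven DTNB reduction monitored via TNB absorbance. Enzyme dispensed at 20 nM; compound exposure 15 min at room temperature before reaction start.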
Potency is read from the fitted curve at half-maximal effect.

| SMILES | Potency |
| --- | --- |
| COc1ccc(NC(=O)CN(C)C(=O)c2n[nH]c3ccccc23)cc1 | inactive |
| Cc1noc(/C=C/N(C)C)c1S(=O)(=O)N1CCCC(C(=O)Nc2cccc(F)c2)C1 (centres undefined) | inactive |
| CC(C)(C)c1ccc(C(=O)NNC(=O)Cc2ccccc2)cc1 | inactive |
| O=C1N[C@@H](Cc2ccccc2)C(=O)N2[C@H]1C[C@]1(Br)c3ccccc3N(S(=O)(=O)c3ccccc3)[C@H]21 | 22.4 µM (active) |
| CCOc1cc(C2c3c(-c4ccc(Br)cc4)n[nH]c3C(=O)N2c2ccc(Cl)cc2)ccc1O (centres undefined) | inactive |
| O=C(CSCc1cccs1)N1CCCC1 | inactive |
| COc1ccc(OCCCC(=O)Oc2ccc(OC)cc2)cc1 | inactive |
| COc1ccccc1N1CCN(S(=O)(=O)CCNC(=O)COc2ccc(F)cc2)CC1 | inactive |
| C(=N\Nc1ccc2ccccc2n1)/c1ccc2c(c1)OCO2 | inactive |
| CS(=O)(=O)c1ccc2c(c1)SC1=NC(=O)/C(=C/c3ccco3)C(=N)N12 | 20 µM (active) |
| COc1ccc(CNC(=O)Cc2coc3ccc(C(C)C)cc23)cc1 | inactive |
| COc1ccc(N2C(=O)CC(Nc3ccc(F)cc3)C2=O)c([N+](=O)[O-])c1 (centres undefined) | inactive |
| Cc1ccc(-c2nn(CCC(=O)Nc3ccc(OC(F)(F)F)cc3)c(=O)c3ccccc23)cc1 | inactive |
| CC(C)N(C)C(=O)CCc1nnc(CCc2c[nH]c3ccccc23)o1 | inactive |
| COc1ccccc1C(=O)Nn1cnnc1 | inactive |
| CCOC(=O)C1(Cc2ccccc2C)CCCN(C(=O)CCc2c(C)noc2C)C1 (centres undefined) | inactive |
| CNc1ccc(NC(C)=O)cc1[N+](=O)[O-] | inactive |
| COC(=O)C1=NN(c2ccccc2)C2C(=O)N(c3ccccc3OC)C(=O)C12 (centres undefined) | inactive |
| CCc1cccc(-n2nnc(-c3nsc(NC(=O)c4ccc(C)cc4)n3)c2C)c1 | inactive |
| CC1=C(c2ccc(C)c(C)c2)S(=O)(=O)NC1=NCc1ccccc1Cl | inactive |
| Cc1ccc(NC(=O)CCCn2c(=O)c3cccn3c3ccccc32)cc1Cl | inactive |
| Cc1cccc(Nc2cc(C)nc(-n3nc(C)cc3C)n2)c1 | inactive |

| SMILES | Potency |
| --- | --- |
| CCn1cc(C(=O)NCc2ccccc2)c(=O)c2cc(S(=O)(=O)N3CCCCC3)ccc21 | inactive |
| CC(=O)c1cc(-c2ccccc2)[nH]c1N1CCCC1 | 50.1 µM (active) |
| COc1ccc(-c2cc(C(=O)N(C)CC(=O)Nc3ccccc3Cl)c3ccccc3n2)cc1OC | inactive |
| COC(=O)C1=C(C)N(c2ccc(Br)cc2)C(=O)/C1=C\c1ccco1 | 35.5 µM (active) |
| CCOC(=O)c1ccc(NC(=O)C2CC(=O)N(c3ccc(C(C)C)cc3)C2)cc1 (centres undefined) | inactive |
| Cc1cccc(CC(=O)Nc2cccc(-c3cn4cccnc4n3)c2)c1 | inactive |
| Cc1cccc(-c2nc(CS(=O)CC(=O)NC(C)CCc3ccccc3)c(C)o2)c1 (centres undefined) | 15.8 µM (active) |
| CCn1cc(C(=O)OCC(=O)Nc2cc(C)cc(C)c2)c(=O)c2ccc(C)nc21 | inactive |
| COC(=O)COc1ccc2c(c1C)O/C(=C\c1ccco1)C2=O | 10 µM (active) |
| COc1cccc(C2Nc3cccc4cccc(c34)N2)c1 | 20 µM (active) |
| COc1cc(C(=S)N2CCOCC2)ccc1O | inactive |
| O=C(COc1ccccc1F)Nc1ccc(C(=O)OCc2cc(=O)n3nc(C4CC4)sc3n2)cc1 | inactive |
| CCc1cccc(NC(=O)CN(c2ccc(C)c(C)c2)S(=O)(=O)c2ccsc2C(=O)OC)c1 | inactive |
| CCc1ccc(NC(=O)CN2C(=O)C(c3ccccc3)=NC23CCCCCC3)cc1 | inactive |
| CCOC(=O)c1c(C)oc2ccc(N(C(=O)c3ccncc3)S(=O)(=O)c3ccc(CC)cc3)cc12 | inactive |
| CN(Cc1ccccc1)c1ccc(-c2nc(-c3ccccc3)no2)cc1[N+](=O)[O-] | inactive |
| CCOC(=O)c1c(-c2ccccc2)oc2ccc(OCC(=O)NN)cc12 | inactive |
| CCCC[C@]12Cc3cc(OC)c(OC)cc3C(O1)C1=C(CC3(CCCCC3)OC1=O)O2 | 11.2 µM (active) |
| CCC1(C)CC(=O)c2c(ccc3oc(C(=O)Nc4ccc(C(C)=O)cc4)c(C)c23)O1 (centres undefined) | inactive |
| CCOC(=O)c1cccc(NC(=O)Cn2cnc3nc4c(cc3c2=O)CCCC4)c1 | inactive |
| Cc1ccccc1CN1CCNC(=O)C1CC(=O)NCCC1=CCCCC1 (centres undefined) | inactive |
| CN(Cc1ccccc1)C(=O)CCS(=O)(=O)c1cc(Br)cc2c1N(C(=O)C1CC1)CC2 | inactive |

| SMILES | Potency |
| --- | --- |
| O=C(CC1Oc2ccccc2NC1=O)NCc1ccc(F)cc1 (centres undefined) | inactive |
| CSc1ncccc1C(=O)Nc1ccc(C)cn1 | inactive |
| CCc1cc(C(c2ccccc2OC)N2CCOCC2)c(NC(=O)c2ccccc2)s1 (centres undefined) | 20 µM (active) |
| Cc1ccc(-n2ncc3c(=O)[nH]cnc32)c(C)c1 | inactive |
| COc1cccc(-n2cc(C(=O)NCc3cccc(Cl)c3)c3ccccc3c2=O)c1 | inactive |
| O=C(NCc1ccco1)C(=O)c1cn(CC(=O)N2CCCCCC2)c2ccccc12 | 31.6 µM (active) |
| O=C(c1cc(-c2ccco2)nc2ccccc12)N(Cc1nnc(-c2ccc(Cl)cc2)o1)C1CC1 | 8.91 µM (active) |
| Cc1ccc(C(=O)N2CC(=O)Nc3ccccc32)o1 | inactive |
| CCN(CC)C(=O)CSc1nc2cc3c(cc2c(=O)n1CCCC(=O)NCc1ccc2c(c1)OCO2)OCO3 | inactive |
| Cc1ccn(C(CC(=O)c2ccc(Br)cc2)C(=O)O)n1 (centres undefined) | 8.91 µM (active) |
| Cc1oc(-c2ccccc2F)nc1CS(=O)CC(=O)NCCN1CCCCC1C (centres undefined) | inactive |
| COc1ccc(NC(=O)CCNS(=O)(=O)c2ccc3c(c2)CCCC(=O)N3)cc1Cl | inactive |
| CCOc1ccc(N2C(=O)CC(N(CCc3ccc(OC)c(OC)c3)C(=S)Nc3ccccc3)C2=O)cc1 (centres undefined) | inactive |
| Cc1nc2ccccn2c(=O)c1NC(=O)c1cccs1 | inactive |
| CC(C)CN1CCNC(=O)C1CC(=O)N(C)CC1CCOCC1 (centres undefined) | inactive |
| CCOc1cc(C2C(C(=O)OC)=CN(C3CCCC3)C=C2C(=O)OC)cc(Br)c1O | 56.2 µM (active) |
| COc1cn(CC(=O)Nc2cccc(C)c2C)c(CN2CCCCC2)cc1=O | inactive |
| CC(C)(C)c1ccc(S(=O)(=O)N2CCN(C(=O)c3cc(-c4ccc(Br)cc4)n[nH]3)CC2)cc1 | inactive |
| CN1CCN(c2oc(-c3ccc(COc4ccc(Cl)cc4)o3)nc2C#N)CC1 | inactive |
| CCc1ccccc1N1C(=O)CN(S(=O)(=O)CC)CC1(C)C(=O)NC1CCCCC1 (centres undefined) | inactive |
